# Measured values reported in PubChem BioAssay (NCATS).
# Results filed as inconclusive are left out. Values without a mark were called inactive. Calls of active or inactive are those of the source. Calls follow the shape of the dose curve; as a rule, active = well fitted curve in the direction sought with a large enough effect in the signal ratio, with a control signal flat (not every such curve was filed as active); inconclusive = small, poorly fitted or top-dose-only effect, or effect the other way, or a change in a side signal; inactive = no such curve, though single readings can be large or run the other way; the % refers to the signal ratio.
# Biological target: Peroxisome proliferator-activated receptor gamma (Homo sapiens) (UniProt P37231)
# Experiment: qHTS assay for small molecule agonists of peroxisome proliferator-activated receptor gamma signaling (AID 588536)
# Conditions: HEK293 PPARg-UAS-bla, beta-lactamase ratio, 16 h, percent of rosiglitazone response, DMSO as zero; series mostly up to 76.7 µM; activation: at the top concentration
# Source text: NIH Chemical Genomics Center [NCGC] U.S. Environmental Protection Agency [EPA] National Institutes of Environmental Health Sciences [NIEHS] National Toxicology Program [NTP] NCGC Assay Overview The Peroxisome proliferator-activated receptors (PPARs) are lipid-activated transcription factors of the nuclear receptor superfamily with three distinct subtypes namely PPAR alpha, PPAR delta (also called PPAR beta) and PPAR gamma. All these subtypes heterodimerizes with Retinoid X receptor (RXR) and these heterodimers regulate transcription of various genes. PPAR-gamma (glitazone receptor) agonists have been used in the treatment of type 2 diabetes and dyslipidaemia. It is involved in the regulation of glucose and lipid metabolism. PPAR-gamma activates certain genes like Paraoxonase 1 which is responsible for hydrolyzing organophosphates. PPAR-gamma agonists may also be therapeutically important in the treatment of coronary artery disease, obesity and cancer and atherosclerosis.
# NCGC Assay Protocol Summary Using a beta-lactamase reporter-gene under control of Peroxisome Proliferator-Activated-gamma (PPAR-gamma) response element, a cell-based assay [GeneBLAzer PPAR-gamma-UAS-bla assay developed by Invitrogen] was used to measure PPAR-gamma ligands signaling. GeneBLAzer PPAR-gamma-UAS-bla-HEK293 cells were used with assay medium containing 1% charcoal/dextran treated FBS. The assay was performed in clear bottom black Greiner 1536-well plates. Rosiglitazone was used in the screen as the positive control. Library compounds were measured for their ability to stimulate the reporter gene activity. Compounds were screened in a titration series in 1536-well format. The fluorescence intensity (405 nm excitation, 460/530 nm emission) was measured using an EnVision plate reader. Data was normalized relative to Rosiglitazone control (2 uM, 100%), and DMSO only wells (basal, 0%). Concentration-response titration points for each compound were fitted to the Hill equation yielding concentrations of half-maximal stimulation (EC50) and maximal response (efficacy) values. qHTS protocol for PPAR-gamma beta-lactamase assay in agonist mode [Step] [Parameter] [Value] [Description] 1. Reagent; 6 uL; 3000 cells/well 2. Incubation; 37 C for 6 - 6.5 hrs 3. Compounds; 23 nL; 0.59 nM to 92 uM 4. Controls (Rosiglitazone); 23 nL, - One column with dose response, start 19 uM, 1:3 dilutions in duplicates - Final concentrations of 2 uM and 0.5 uM in two columns 5. Incubation; 37 C for 16 hrs 6. Detection reagent; 1 uL of CCF4-dye 7. Incubation; RT for 2 hrs 8. Detection; Fluorescence; Envision plate reader
# Sequence of Peroxisome proliferator-activated receptor gamma (Homo sapiens) (P37231 whole entry, looked up): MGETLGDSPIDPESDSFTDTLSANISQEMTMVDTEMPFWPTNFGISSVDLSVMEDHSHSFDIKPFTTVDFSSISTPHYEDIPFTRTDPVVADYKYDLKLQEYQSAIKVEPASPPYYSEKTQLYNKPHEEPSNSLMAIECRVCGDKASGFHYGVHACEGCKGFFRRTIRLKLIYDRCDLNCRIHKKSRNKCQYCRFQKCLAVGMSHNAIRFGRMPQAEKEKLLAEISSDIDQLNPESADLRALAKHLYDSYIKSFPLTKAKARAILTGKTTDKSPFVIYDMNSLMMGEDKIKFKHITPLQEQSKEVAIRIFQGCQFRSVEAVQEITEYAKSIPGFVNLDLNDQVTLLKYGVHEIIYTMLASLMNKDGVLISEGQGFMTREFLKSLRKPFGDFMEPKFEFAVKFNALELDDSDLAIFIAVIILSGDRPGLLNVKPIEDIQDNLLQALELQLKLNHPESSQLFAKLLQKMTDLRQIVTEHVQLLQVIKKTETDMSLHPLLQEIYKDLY
SMILES,activation [%],outcome
Cc1ccccc1C(N)=O,0.475,
CNc1ccc([N+](=O)[O-])cc1,-1.54,
CCC1CO1 (stereo not given),2.3,
Nc1ccc([N+](=O)[O-])c(N)c1,-2.72,
NC(=O)/N=N/C(N)=O,0.341,
CC(=O)Nc1cccc(N)c1,0.123,
Cc1ccccc1C#N,0.572,
O=[N+]([O-])c1ccc(NCCO)c(OCCO)c1,-2.55,
Oc1cccc(Nc2ccccc2)c1,-0.912,
Cc1cc(C2(c3cc(C)c(O)cc3C)OS(=O)(=O)c3ccccc32)c(C)cc1O,1.56,
C/C=C(/C)C#N,1.9,
CCC(C)(C)C,0.398,
CCOc1ccccc1N,-2,
CCc1ccccc1O,-3.8,
CCCCCCC=O,-1.87,
CCOc1cc(OCC)c(C(C)=O)cc1OCC,-1.23,
CCC(C)(C)C(=O)O,1.75,
Cc1ccc(C(C)(C)C)cc1,-2.78,
Nc1nc(-c2ccccc2)cs1,-3.11,
O=C(O)c1cc(Cl)cc(Cl)c1,8.03,

SMILES,activation [%],outcome
CC(=C/C=C/C(C)=C/C=C/C=C(C)/C=C/C=C(C)/C=C/C(=O)O)/C=C/C(=O)O,5,
CC/C=C/C#N,8.36,
C=C(C)C(=O)OCCCCCCCCCC,4.15,
CC(=O)Nc1ccc(N)cc1,2.72,
Nc1cccc(N)c1,3.7,
C=C(C)OC(C)=O,1.19,
CCCCCNCCCCC,,inactive
CCC(=O)/C=C/C1C(C)=CCCC1(C)C (stereo not given),1.67,
O=C(O)CCSSCCC(=O)O,-1.58,
CCC(C)(C)OC,-0.723,
O=Cc1ccc(Cl)cc1,1.31,
Cc1cccc(C)c1,2.94,
O=Cc1ccccc1Cl,0.304,
N#CCc1ccccc1[N+](=O)[O-],0.22,
O=C1CCCCC1,4.58,
CCCCC(CC)CO (stereo not given),0.0277,
CC(C)N=C=NC(C)C,6.87,
CC(C)=C1CCC(C)CC1=O (stereo not given),1.62,
Cc1ccc2ccccc2c1[N+](=O)[O-],2.36,
CC(C)(C)OCC1CO1 (stereo not given),2.73,
